The campaign covered roughly 310,000 compounds. About 3,400 (1.1%) were called active. The sample holds actives, similar compounds and a random draw of the others, so the mix is not that of the screen. Values without a mark were called inactive.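 How the source made its calls: active means fluorescence ratio B-score at most minus 3 library SDs, with starting brightness B-score within 2 library SDs (cut at about -5.5 in these data); inactive means the rest, inconclusive results apart.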

The target of the test is Potassium voltage-gated channel subfamily KQT member 2 (Rattus norvegicus) (UniProt O88943). Description: KCNQ2 channel blockers in CHO-K1 cells – cell-based, FluxOR thallium flux, B-score, primary screen (AID 2156). As to conditions: 20 min, at 10 µM; active compounds read low.
Potassium voltage-gated channel subfamily KQT member 2 (Rattus norvegicus), sequence (O88943 whole entry, looked up): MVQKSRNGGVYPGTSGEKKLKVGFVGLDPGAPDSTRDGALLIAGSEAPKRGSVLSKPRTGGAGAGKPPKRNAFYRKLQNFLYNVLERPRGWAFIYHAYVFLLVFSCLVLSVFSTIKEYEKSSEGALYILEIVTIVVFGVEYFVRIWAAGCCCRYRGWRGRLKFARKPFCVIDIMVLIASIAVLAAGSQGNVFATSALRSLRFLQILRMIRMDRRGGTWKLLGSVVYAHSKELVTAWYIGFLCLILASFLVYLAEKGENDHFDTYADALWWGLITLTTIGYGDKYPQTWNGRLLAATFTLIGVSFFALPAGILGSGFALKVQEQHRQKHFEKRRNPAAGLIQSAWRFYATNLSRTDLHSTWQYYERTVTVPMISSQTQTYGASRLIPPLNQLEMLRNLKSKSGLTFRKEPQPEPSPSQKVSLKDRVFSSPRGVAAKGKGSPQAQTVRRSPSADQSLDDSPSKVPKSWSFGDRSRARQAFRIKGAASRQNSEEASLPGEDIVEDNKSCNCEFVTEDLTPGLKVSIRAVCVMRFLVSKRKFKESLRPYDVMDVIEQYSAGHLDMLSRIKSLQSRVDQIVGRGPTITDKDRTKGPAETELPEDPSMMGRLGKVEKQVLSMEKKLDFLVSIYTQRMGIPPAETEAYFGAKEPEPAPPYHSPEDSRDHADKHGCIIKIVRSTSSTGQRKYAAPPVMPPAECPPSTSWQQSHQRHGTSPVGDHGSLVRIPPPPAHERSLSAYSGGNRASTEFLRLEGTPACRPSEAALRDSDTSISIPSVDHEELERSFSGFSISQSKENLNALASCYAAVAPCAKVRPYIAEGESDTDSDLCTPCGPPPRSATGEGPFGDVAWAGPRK
On to `COC(=O)[C@H](C)[C@H]1C[C@]1(C)[C@H](NC(=O)OCc1ccccc1)c1ccccc1`, for which the B-score is -3.52.

For `CCOC(=O)N1CCN(C(=O)c2nn(-c3ccc(C)cc3)c(=O)c3c2c2ccccc2n3C)CC1`, the B-score result is “inactive”.

Turning to `CCCNC(=O)c1ccc(N2CCC3(CC2)CC(c2cccc(Br)c2)=NO3)c(NC(=O)c2ccco2)c1`, the B-score is -0.15.

Regarding `O=C(Nc1ccc(Cl)c(Cl)c1)N1CC=C(c2ccccc2)CC1`, the B-score was -8.43 (active).

`Cn1c(=O)c2c(nc(SCC(=O)Nc3ccccc3N3CCCCC3)n2C)n(C)c1=O`: the B-score is -0.67.

With `O=C(/C=C/c1ccccc1)N/C(=C/c1ccccc1)C(=O)Nc1ccccc1O`, the B-score is -0.61.

`CCCCCCCCCCCCN1C(=O)CSC1c1cccnc1` (configuration not stated): the B-score was -6.52 (active).

Take `O=C(NCCCO)c1cc2c([nH]c3ccccc32)c(-c2ccc(F)cc2)n1`: the B-score result is “inactive”.

`O=C(COc1ccccc1Cl)Nc1ccccc1C(=O)NC1CC1`: the B-score result is “inactive”.

For the compound `COc1ccc(NC(=O)CN(C)C(=O)c2ccc(NC3CC3)c([N+](=O)[O-])c2)cc1`, the B-score result was “inactive”.

Take `CCOc1ccc2c(c1)C(c1ccc(C)cc1)=NNC(c1ccc(C)cc1)=N2`: the B-score was -1.45.

For the compound `O=C(NC1CCCC1)C(c1ccco1)N(C(=O)c1csnn1)c1ccccc1` (configuration not stated), the B-score entry was “inactive”.

Consider `Nc1c(-c2ccccc2)nnn1Cc1ccccc1`, for which the B-score entry is “inactive”.

As to `Cc1ccc(C(=O)C(C)OC(=O)Cc2n[nH]c(=O)c3ccccc23)cc1C` (configuration not stated), the B-score entry is “inactive”.

Take `CCOc1ccc(N(CC(=O)NCC2CCCO2)S(=O)(=O)c2ccc(C)cc2)cc1` (configuration not stated): the B-score is -0.74.

Take `CCCn1c(SCC(=O)Nc2cccc(C(=O)OCC)c2)nnc1-c1ccoc1C`: the B-score was -0.31.

`CSc1ccccc1NC(=O)c1cnc2sc(C)cn2c1=O`: the B-score entry was “inactive”.

`CCN1C(=O)[C@@H]2[C@@H](c3ccc(-c4ccc(OC)cc4)c(OC)c3)N3CCC[C@@]3(C(=O)OC)[C@@H]2C1=O`: the B-score result was “inactive”.

Take `CC(Oc1cccc(Cl)c1)C(=O)Nc1ccc(S(=O)(=O)Nc2ncccn2)cc1` (configuration not stated): the B-score result is “inactive”.

Regarding `Cc1cccc(-n2cc(CN3CCN(C(=O)c4ncn[nH]4)CC3)c(-c3cccc(F)c3)n2)c1`, the B-score was -8.35 (active).

On to `CC(=O)N1N=C(c2ccncc2)OC1(Cc1ccccc1)Cc1ccccc1`, for which the B-score is -7.53 (active).

Consider `O=C(Nc1nc(-c2ccco2)c(-c2ccco2)s1)c1ccco1`, for which the B-score is -3.35.

`O=C(NN1CCOCC1)c1cccc(F)c1`: the B-score entry was “inactive”.

As to `CCOc1ccc(C(=O)Nc2cc(Cl)ccc2-n2cncn2)cc1OC`, the B-score was -0.08.

`CCCCCCCNC(=O)C1(CC2CC(c3cccc(Br)c3)=NO2)CCN(C(=O)c2cc(OCC)c(OCC)c(OCC)c2)CC1` (configuration not stated): the B-score was -2.53.

In the case of `CC1=CC(C)(C)Nc2ccc(OC(=O)C(Cc3ccccc3)N3C(=O)C4CCCCC4C3=O)cc21` (configuration not stated), the B-score is -7.42 (active).

For the compound `Cc1cc(C(=O)Nc2ccccc2N2CCOCC2)c2ccccc2n1`, the B-score was -6.19 (active).

In the case of `CCCCCC(=O)N1CCN(S(=O)(=O)c2ccc3c(c2)OCCCO3)CC1`, the B-score is -1.36.

For `CC(C)n1c(NCc2c[nH]c3ccccc23)nc2ccccc21`, the B-score is -8.14 (active).

In the case of `CC1(C)O[C@@H]2CC3C4C[C@H](F)C5=CC(=O)C=CC5(C)C4C(O)CC3(C)[C@]2(C(=O)CO)O1` (some centres not stated), the B-score result was “inactive”.

Consider `O=C(Nc1ccccc1Cl)/C(Cl)=C(\Cl)S(=O)c1ccccc1` (configuration not stated), for which the B-score is -9.85 (active).

Turning to `Cc1nc2ccccc2c(-c2ccccc2)c1C(=O)c1ccccc1`, the B-score was -9.15 (active).

As to `O=C(COC(=O)c1ccccc1Br)Nc1nnc(-c2ccccc2)o1`, the B-score was -0.06.

With `O=S(=O)(Nc1ccc(-c2ccc(N3CCOCC3)nn2)cc1)c1cc(Cl)ccc1Cl`, the B-score was -0.08.

For the compound `CCCCn1c(N)c(N(CC(C)C)C(=O)c2cccc(S(=O)(=O)N3CC(C)OC(C)C3)c2)c(=O)[nH]c1=O` (configuration not stated), the B-score result was “inactive”.

`O=C(COC(=O)c1cccs1)Nc1ccccc1Cl`: the B-score is -0.17.

`Cc1c(NC(=O)C(C)OC(=O)c2c3c(nc4ccccc24)CCC(C)C3)c(=O)n(-c2ccccc2)n1C` (configuration not stated): the B-score entry was “inactive”.

On to `O=C(O/N=C(/c1ccccc1)c1ccncc1)c1ccccc1[N+](=O)[O-]`, for which the B-score is -1.04.

`CC(C)N(C(=O)c1ccc(-c2ccccc2F)cc1)C(C)C`: the B-score was -1.82.

Turning to `Cc1cccc(C)c1NC(=O)CNC(=O)c1c(C)nn(-c2ccccc2)c1C`, the B-score was -1.69.

Turning to `COc1ccc(C(CNC(=O)c2ccc(NS(=O)(=O)c3ccc(F)c(C)c3)cc2)N(C)C)cc1` (configuration not stated), the B-score result is “inactive”.

With `Cc1ncc(CO)c(/C=N/NC(=O)c2cccc(S(=O)(=O)N3CCCC3)c2)c1O`, the B-score was -2.49.

Regarding `CCOC(=O)C1CCN(C(=O)Nc2cccc(OC)c2)CC1`, the B-score is -0.14.

`COc1ccc(S(=O)(=O)N2CCOC23CCN(S(=O)(=O)c2ccc([N+](=O)[O-])cc2)CC3)cc1`: the B-score was -0.03.

With `CC(C)[C@H](NC(=O)OCc1ccccc1)C(=O)OCc1ccccc1`, the B-score is -7.34 (active).

In the case of `O=C(Nc1ccccc1N1CCOCC1)c1csc2c1CCCC2`, the B-score was -4.47.

`O=C(Cc1cccc2ccccc12)NCCC1=CCCCC1`: the B-score was -0.18.

With `CCOC(=O)CN(C)Cc1c[nH]c2ccccc12`, the B-score result is “inactive”.

In the case of `CC(C)CN(C(=O)Cn1c(=O)cnc2ccccc21)C1CCS(=O)(=O)C1` (configuration not stated), the B-score was -1.5.

For `COc1ccc(S(=O)(=O)NCCCc2ccccc2)cc1`, the B-score entry was “inactive”.

On to `COc1ccc(C)cc1NC(=O)C(Sc1ccccc1)c1ccccc1` (configuration not stated), for which the B-score was -2.05.

As for `CCC1(c2ccccc2)NC(=O)N(CC(=O)Nc2ccccc2C(=O)NC2CCCC2)C1=O` (configuration not stated), the B-score entry is “inactive”.

As to `Clc1ccccc1SCc1nc2ccccc2[nH]1`, the B-score is -5.77 (active).

Turning to `CN(C(=O)CN1C(=O)NC(C)(CCc2ccccc2)C1=O)c1ccccc1` (configuration not stated), the B-score result was “inactive”.

As for `CC(=O)c1c(-c2ccccc2)c2ccccc2[nH]c1=O`, the B-score was -0.37.

As for `CC(C)(C)Oc1ncc(Br)c(OC(C)(C)C)n1`, the B-score result is “inactive”.

On to `CCN(C(=O)COC(=O)c1sccc1C)c1c(N)n(Cc2ccccc2)c(=O)[nH]c1=O`, for which the B-score result is “inactive”.

Consider `Cc1cccc(N=C2SC(C)CN2C(=O)CN2C(=O)NC3(CCCC3)C2=O)c1` (configuration not stated), for which the B-score is -1.04.

Regarding `c1ccc(-c2cc(N3CCCCC3)c3ccccc3n2)cc1`, the B-score was -0.16.

Consider `O=C(c1cc2cc(F)ccc2[nH]1)N1CCN(c2ccc(F)cc2)CC1`, for which the B-score result is “inactive”.

Consider `CCOC(=O)c1c(NC(=O)CSc2cn(CC)c3ccccc23)sc2c1CCC2`, for which the B-score was -7.2 (active).

In the case of `CC1=CC(C)(C)Nc2ccc(OC(=O)CN3C(=O)C4CCCCC4C3=O)cc21` (configuration not stated), the B-score is -1.65.

For the compound `Cc1cc(C(=O)NC2CCCc3c2cnn3-c2cccc(C)c2C)c(C)o1` (configuration not stated), the B-score was -2.79.

`CCN(CC)c1ccc(S(=O)(=O)N2CCCCC2)cc1NC(=O)C1=COCCO1`: the B-score is -0.93.

For `O=C(c1ccc(F)c(S(=O)(=O)N2CCOCC2)c1)N(CCc1ccccc1)Cc1ccccc1`, the B-score is -2.85.

Turning to `CCOc1ccc(CN(Cc2ccco2)S(=O)(=O)c2ccc(-n3cnnn3)c(OC)c2)cc1`, the B-score result is “inactive”.

Take `COc1cc(N)c(Cl)cc1C(=O)OCC(=O)c1ccc2c(c1)NC(=O)CO2`: the B-score entry is “inactive”.

In the case of `Cc1ccc(C2=N/C(=C\c3ccc(OS(=O)(=O)c4ccc(C)cc4)cc3)C(=O)O2)cc1`, the B-score is -7.24 (active).

Turning to `O=C(NCC(c1ccco1)N1CCc2ccccc2C1)c1ccccc1Cl` (configuration not stated), the B-score is -1.22.

For `O=[N+]([O-])c1cc(Cl)cc(/C=N/NC(=S)Nc2cc(S(=O)(=O)N3CCOCC3)ccc2Cl)c1O`, the B-score is -8.14 (active).

For the compound `CN1CCN(S(=O)(=O)c2ccc(Nc3ccc(F)cc3)nc2)CC1`, the B-score is -0.21.

Regarding `CCCC(=O)Nc1ccc(Cl)c(NC(=O)c2ccc(Br)o2)c1`, the B-score entry is “inactive”.

With `Clc1ccc(CSc2nnc(/C=C/c3ccccc3)o2)c(Cl)c1`, the B-score is -5.38.

On to `COC(=O)CNC(=O)c1cc(-c2ccncc2)nc2ccccc12`, for which the B-score was -0.09.

Turning to `Cc1cccc(N(Cc2ccccc2)C(=O)c2cc(S(=O)(=O)N3CCOCC3)ccc2F)c1`, the B-score entry is “inactive”.

As for `CCOC(=O)C1CCc2nc3ccccc3c(=O)n21` (configuration not stated), the B-score result was “inactive”.

Consider `CC1=NNC(=O)C1Cc1c(Cl)cccc1Cl` (configuration not stated), for which the B-score entry was “inactive”.

As for `C=CCOc1ccc(/C=C/C(=O)OCC(=O)NC(C)c2ccc(F)cc2)cc1` (configuration not stated), the B-score result was “inactive”.

As for `COc1ccc(C(=O)OCC(=O)Nc2ccc3[nH]c(=O)[nH]c3c2)c(OC)c1OC`, the B-score is -0.64.

Take `Cc1ccc(OCCNC(=O)CCNS(=O)(=O)c2ccc(Br)cc2)cc1`: the B-score entry was “inactive”.

As for `O=C(Cc1ccccc1)N1N=C(c2ccncc2)CC1(O)C(F)(F)F` (configuration not stated), the B-score entry was “inactive”.

With `O=C(Nc1ccccc1)N1CCN(C(=O)Nc2ccccc2)CC1`, the B-score result was “inactive”.

For `FC(F)(F)c1ccc2c3n(nc2c1)CCN=C3c1ccc(Cl)cc1`, the B-score result is “inactive”.

Turning to `Cc1ccc(NS(=O)(=O)c2ccc(C(=O)NCCCN3CCOCC3)cc2)cc1`, the B-score was -0.52.

Regarding `CCCCn1c(N)c(N(CC(C)C)C(=O)c2cnc(C)cn2)c(=O)[nH]c1=O`, the B-score result is “inactive”.

As to `CCN(C(=O)CSc1nnnn1-c1ccccc1OC)C1CCS(=O)(=O)C1` (configuration not stated), the B-score was -0.06.

For `COc1ccc(C(=O)NC2CCCc3c2cnn3-c2cccc(C)c2C)c(OC)n1` (configuration not stated), the B-score was -6.25 (active).

As for `CCCOC1CCCN(C(=O)c2cc(COc3cncc(Cl)c3)on2)C1` (configuration not stated), the B-score was -8.22 (active).

With `Cc1ccc2nc(SCC(=O)Nc3cccc4ccccc34)nc(=O)n2c1`, the B-score is -0.48.

As to `Clc1cccc(-c2nc3nc4ccccc4nc3n2Cc2ccco2)c1`, the B-score is -9.06 (active).

Turning to `CC(=O)N1N=C(c2ccccc2)OC1c1cccnc1` (configuration not stated), the B-score entry was “inactive”.

For the compound `COc1ccc(OC)c(NC(=O)CN(Cc2ccc(Cl)cc2)S(C)(=O)=O)c1`, the B-score was -0.01.
